# An excerpt weighted towards active compounds, which were near 1.7% of everything screened.
# FGF22 binding = shifts melting point of recombinant human FGF22; Q9HCT0; recombinant FGF22 thermal shift, SYPRO orange fluorescence; percent of sucrose octasulfate shift, DMSO zero; activity (Tm shift, normalised), % at 9.99 µM; hit rate 1.5% among 340,000;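 active means mean Tm shift, scaled 0 neutral to 100 positive control, at about 1.3% or above, every replicate too, limit read from the data; inconclusive means no clear call, values can overlap the other calls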
# Target sequence (Q9HCT0 whole entry, looked up): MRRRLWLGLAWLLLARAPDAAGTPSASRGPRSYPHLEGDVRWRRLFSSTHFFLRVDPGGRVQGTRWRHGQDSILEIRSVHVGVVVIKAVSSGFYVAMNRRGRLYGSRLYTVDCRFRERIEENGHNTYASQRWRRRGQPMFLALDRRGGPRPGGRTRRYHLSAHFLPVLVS
# F508del corr = CFTR F508del correction in bronchial cells. CFBE cells, YFP halide quenching; stimulated with forskolin plus potentiator P3; % fluorescence drop versus neutral controls. activity (quench increase), % at 7.58 µM. hit rate 0.36% among 350,000. AID 720511;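 active means mean added fluorescence quench of at least 8% versus neutral control, with both replicates also reaching 8%; inconclusive means only one of the mean or replicate conditions met; inactive means mean below 8% and not both replicates reaching 8%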;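 further: cells transiently co-express mutant CFTR-F508del with the halide-sensitive YFP; corrector assay measuring rescue of mutant channel to the surface after 24 h compound exposure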
# Vif inh = inhibitors of HIV Vif | HEK293T cells, Vif self-association by quenched fluorescence, imaging, 24 h | inhibition, % at 7.49 µM | hit rate 0.35% among 340,000 | AID 602346; in the data active means inhibition above about 50%, passing the limit was not always enough; inconclusive means no clear call, values can overlap the other calls; inactive means below about 31%
# Starred values were filed as active, the others as inactive; ? = inconclusive; . = no result shown.
SMILES,FGF22 binding,F508del corr,Vif inh
O=C(N/N=C\c1c(O)ccc2ccccc12)c1ccc(O)cc1,0.0,-6.6,7.6
COCC#Cc1ccc2c(c1)O[C@@H](CN(C)S(=O)(=O)c1ccc(C)cc1)[C@H](C)CN([C@@H](C)CO)S2(=O)=O,-0.7,1.3,.
CC(C)(C)OC(=O)N1CCC(c2c(C(=O)NCC3CCN(C4CCCC4)C3)cnn2-c2ccc(F)cc2)CC1 (stereo not drawn),-0.1,0.7,60.2*
COc1ccc(NC(=O)Nc2ccc3c(c2)C(=O)N([C@@H](C)CO)C[C@@H](C)[C@H](CN(C)Cc2ccccc2)OCCCC[C@H](C)O3)cc1,-0.3,0.9,.
N#C/C(=C(/O)COC(=O)c1cccnc1Cl)c1nc2ccccc2[nH]1,43.6*,-2.3,0.5
CSc1ncccc1C(=O)NCC1CCCCC1,-0.1,-1.0,5.2
CSc1nsc(SCC(=O)Nc2ccccc2C(=O)O)n1,1.5*,-0.8,0.8
Cc1ccccc1C(=O)NCC(=O)O,43.0*,-0.1,1.2
O=C1CCCC/C1=N\Nc1ccc(OCc2ccccc2)cc1,1.5*,1.1,4.3
NS(=O)(=O)c1ccc(CCNC(=O)CN2CCN(c3ccccc3O)CC2)cc1,44.3*,1.7,6.7
NS(=O)(=O)c1ccc(NCc2cnc3ccccc3n2)cc1,42.9*,1.9,-4.8
COc1ccc(C(=O)N/C(=C\c2cc(OC)c(OC)cc2[N+](=O)[O-])C(=O)NCC(=O)O)cc1,43.2*,4.2,-9.0
C[C@@H]1CN([C@@H](C)CO)C(=O)c2cc(NS(=O)(=O)c3ccc(Cl)cc3)ccc2O[C@@H](C)CCCCO[C@@H]1CN(C)Cc1ccncc1,-0.2,-1.3,.
C[C@H]1CN([C@@H](C)CO)C(=O)c2cccc(NS(=O)(=O)c3ccc(F)cc3)c2O[C@@H]1CN(C)S(=O)(=O)c1cn(C)cn1,-0.1,-0.1,.
COCCN(C(=O)CNC(=O)c1ccco1)C(C(=O)NC1CCCC1)c1cccc(OC)c1 (stereo not drawn),0.1,2.0,51.9*
C[C@H]1CN([C@@H](C)CO)C(=O)c2cc(NC(=O)Nc3ccc(F)cc3)ccc2O[C@@H]1CN(C)S(=O)(=O)c1ccccc1,-0.1,?,.
O=C(C1CCCC1)N1CCC(CO)(Cc2ccccc2Cl)CC1,0.0,-1.0,-1.6
COc1cc(/C=C(\NC(=O)c2ccccc2)C(=O)NCC(=O)O)c([N+](=O)[O-])cc1OC,.,.,-4.4
O=C(C[C@@H]1CC[C@H]2[C@@H](COC[C@@H](O)CN2S(=O)(=O)c2cccc(F)c2)O1)Nc1ccc(-c2ccccc2)cc1,-3.5,-1.2,.
CCn1c(COc2cccc(OC)c2)nnc1SCC(=O)NC1CCCC1,-0.5,-0.7,50.9*
CO[C@@H]1CN(C)C(=O)c2cc(NC(=O)NC3CCCCC3)ccc2OC[C@@H](C)N(CC2CC2)C[C@H]1C,0.2,-0.2,.
O=C1OCCC1=COCCOC=C1CCOC1=O,0.1,0.1,17.6
COc1ccccc1OCC(=O)Nc1ccc(S(=O)(=O)N2CCN(C)CC2)cc1,0.2,-0.2,-3.6
O=c1c2cccc3c2c(nn1CN1CCOCC1)-c1ccccc1-3,.,.,-11.3
Cn1cccc1CC(=O)NNC(=O)Nc1cccc(Cl)c1,0.0,-0.6,6.0
SMILES,FGF22 binding,F508del corr,Vif inh
C[C@@H]1CN([C@@H](C)CO)C(=O)c2cccc(NC(=O)c3cnccn3)c2O[C@H]1CN(C)C(=O)Nc1cccc2ccccc12,-0.2,5.2,.
CCN(Cc1ccncc1)C(=O)CCc1nnc(CCc2ccccc2OC)o1,0.2,-1.2,2.3
CCOC(=O)NC1CCc2cc(OC)c(OC)c(OC)c2-c2ccc(OC)c(=O)cc21 (stereo not drawn),0.0,-1.8,6.1
COc1ccc(NC(=O)Nc2cccc3c2O[C@H](CN(C)C(=O)NC(C)C)[C@@H](C)CN([C@@H](C)CO)C3=O)cc1,-0.6,0.0,.
O=C(N/N=C/c1cccs1)c1ccccn1,.,.,0.4
CC1CN(S(=O)(=O)c2ccc(C(=O)Nc3ccccc3F)cc2)CC(C)O1 (stereo not drawn),-0.3,9.1*,-8.1
Cc1ccc(NC(=S)Nc2ccc(F)cc2)c(C)c1,43.9*,2.9,-0.7
Fc1ccccc1-c1nc(NCCCN2CCOCC2)c2ccccc2n1,-0.2,0.6,.
O=C(O)c1cc(-n2nnnc2SCc2ccccc2F)ccc1Cl,42.9*,1.5,4.8
CCOc1ccc2nc(NS(=O)(=O)c3ccc(NC(C)=O)cc3)sc2c1,.,.,4.4
C[C@@H]1CCCCO[C@@H](CN(C)C(=O)Nc2ccc(F)cc2)[C@@H](C)CN([C@H](C)CO)C(=O)c2cc(NC(=O)c3ccncc3)ccc2O1,-0.5,0.8,.
COCCNC(=O)C[C@@H]1C[C@H]2c3cc(NC(=O)Nc4ccc(OC)cc4)ccc3O[C@H]2[C@H](CO)O1,0.0,0.7,.
CCOC(=O)CCC(=O)NCc1ccc2c(c1)cc(C)n2C,.,.,-0.2
S=C(NCCc1ccccc1)Nc1ccc(Cl)cc1,1.5*,.,4.5
O=C(C[C@@H]1C[C@H]2c3cc(NC(=O)c4cccnc4)ccc3O[C@H]2[C@@H](CO)O1)NCCN1CCCCC1,-0.3,-0.2,.
COc1ccc2[nH]c(=O)cc(C(=O)O)c2c1,0.3,-3.0,-2.3
O=C(NCC1CC1)[C@@H]1[C@@H](CO)[C@@H]2Cn3c(cccc3=O)[C@@H]2N1C(=O)CC1CC1,-0.1,-1.9,.
Cc1cc(C)c2c(=O)[nH]c(SCC(=O)c3ccc(C)c(C)c3)nc2n1,44.1*,3.4,-7.6
CCCN1C[C@H](C)[C@H](OC)CN(C)C(=O)c2cc(NS(=O)(=O)CC)ccc2OC[C@@H]1C,0.0,-0.5,.
O=C(Cc1ccc(Cl)cc1)NC1CC1,0.8,-1.7,70.8*
COc1ccc(CN(C(=O)c2nsc(Cl)c2Cl)C(C(=O)NC2CCCC2)c2ccc(OC)cc2)cc1 (stereo not drawn),43.2*,1.4,-4.6
COc1ccc2[nH]cc(/C=N/NS(=O)(=O)c3ccc(C)cc3)c2c1,-0.4,3.1,-8.7
CC(=O)Nc1ccc(C(=O)OCC(=O)NCc2ccc3c(c2)OCO3)cc1,43.0*,3.9,9.4
CC(C)N(C(=S)NC1CC2CCC1C2)c1ccccc1 (stereo not drawn),43.8*,-6.0,8.9
Cn1c(=O)c2[nH]c(Cc3cccc(O)c3)nc2n(C)c1=O,.,-4.9,8.7
SMILES,FGF22 binding,F508del corr,Vif inh
Cc1ccc(S(=O)(=O)Nc2cccc3c2O[C@@H](CN(C)Cc2ccc(C(=O)O)cc2)[C@H](C)CN([C@@H](C)CO)C3=O)cc1,-0.4,0.2,.
CCN(CC)C1=CC2=CC(=C(C#N)C#N)CCC2CC1 (stereo not drawn),-0.1,40.0*,1.4
CCN(CC)c1ncnc2c1cnn2Cc1ccc(Cl)cc1,43.3*,2.1,0.4
COc1ccc(Oc2ccc(N/C=C/C(=O)C(C)(C)C)cc2)cc1,0.1,-2.1,9.2
O=C(C[C@H]1CC[C@@H]2[C@H](COC[C@@H](O)CN2C(=O)Cc2ccccc2)O1)NC1Cc2ccccc2C1,-0.1,1.3,.
NC1C=CC=C(C(=O)O)C1 (stereo not drawn),-0.2,-3.2,-1.9
Cc1c(/C=N\NC(=O)c2ccc(F)cc2)cnn1C,.,.,4.0
O=C1OCC/C1=C1/NCCNC1=O,43.6*,0.8,-9.6
COc1ccc(CCC(=O)Nc2ccc3c(c2)OCO3)cc1,-0.2,-2.9,5.0
CCCCN1CN(S(=O)(=O)c2ccc(OC)cc2)c2nc3ccccc3nc21,-0.3,1.0,-10.5
C[C@@H]1CN([C@@H](C)CO)S(=O)(=O)c2ccc(-c3ccc(F)cc3)cc2O[C@@H]1CN(C)C(=O)C1CC1,.,-3.4,.
Cc1ccc(S(=O)(=O)N2CCN(C(=O)c3cc(S(=O)(=O)N4CCOCC4)c(Cl)cc3Cl)CC2)cc1,0.0,0.9,-4.4
